Bioassay records from PubChem BioAssay.
Most compounds without a hit are left out; they make up all but 18% or so of the library.
Gal4-VP16 FLuc: VP16 counterscreen qHTS for inhibitors of ROR gamma transcriptional activity. Drosophila S2 Gal4-VP16 UAS-luciferase, luminescence, 20 h. 310,000 tested, 3.5% active. Potency, µM (top dose mostly 53.6 µM), inactives show at the top dose activity, negative = inhibition, most hits filed as inhibitors;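 also: Gal4-VP16 expression switched on by copper sulfate through the metallothionein promoter; potency is read from the fitted curve at half-maximal effect; nearly all actives have a fitted effect of over 50% in size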
IL-1B inflam inh: qHTS for Inhibitors of Inflammasome Signaling: IL-1-beta AlphaLISA Primary Screen. AID 743279, 2014. 360,000 tested, 4.7% active. activity change, % at 57.5 µM. THP-1 LPS/ATP IL-1B secretion, AlphaLISA, 16 h; hits give low values; in the data active = activity change below about -50%; inconclusive = mostly about -30% to -49%
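THP-1 cells pretreated 1 hr with compounds (up to 57.5 uM final), then stimulated with LPS (250 ng/mL final) plus ATP (1.25 mM final); secreted IL-1B measured by AlphaLISA after 16 hr, decreased signal indicating inhibition.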
LDHA block: qHTS assay for inhibitors of human lactate dehydrogenase | 480,000 tested, 0.15% active | L-lactate dehydrogenase A chain (Homo sapiens), P00338 | purified LDHA, NADH/diaphorase-resazurin fluorescence; hits give low values | activity change, % (values are at about 110 or 230 µM); in the data active = activity change below about -30%; inconclusive = mostly about -25% to -30%;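 also: plate controls were DMSO wells for no effect and wells without enzyme for full effect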
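LDH5 2 nM; NADH 0.06 mM, pyruvate 0.2 mM; 200 mM Tris pH 7.4, EDTA, Tween-20; 5 min RT. Detection: diaphorase 0.133 mg/mL + resazurin 37 µM, fluorescence ex540/em590 at 0 and 20 min; normalized to enzyme-free and DMSO wells.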
RORg inh: qHTS for inhibitors of ROR gamma transcriptional activity. Nuclear receptor ROR-gamma (Mus musculus), P51450. Drosophila S2 Gal4-RORgamma UAS-luciferase reporter, 20 h. Potency, µM (highest dose often 53.6 µM), without a hit: at the highest dose activity change, negative = inhibition, hits mostly inhibitors. 310,000 tested, 5.4% active. AID 2551, 2010; also: potency is read from the fitted curve at half-maximal effect; nearly all actives have a fitted effect of over 60% in size
Target sequence (P51450 whole entry, looked up, the tested form may be a part): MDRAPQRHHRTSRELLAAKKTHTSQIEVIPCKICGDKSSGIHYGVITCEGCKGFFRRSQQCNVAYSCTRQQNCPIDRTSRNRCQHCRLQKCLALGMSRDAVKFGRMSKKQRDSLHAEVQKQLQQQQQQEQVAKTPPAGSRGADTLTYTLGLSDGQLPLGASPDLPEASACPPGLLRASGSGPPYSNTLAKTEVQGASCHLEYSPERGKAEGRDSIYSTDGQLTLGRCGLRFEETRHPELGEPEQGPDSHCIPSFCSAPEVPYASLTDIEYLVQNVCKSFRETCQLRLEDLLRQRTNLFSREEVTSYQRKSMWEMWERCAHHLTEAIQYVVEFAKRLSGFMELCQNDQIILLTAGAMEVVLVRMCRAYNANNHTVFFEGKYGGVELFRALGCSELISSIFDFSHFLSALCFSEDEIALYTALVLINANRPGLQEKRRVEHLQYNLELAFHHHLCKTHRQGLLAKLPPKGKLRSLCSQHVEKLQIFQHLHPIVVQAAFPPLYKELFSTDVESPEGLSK
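Compounds are pin-transferred onto Drosophila Schneider cells expressing a copper-inducible Gal4–ROR gamma transactivation domain fusion. After 1 hr, copper sulfate is added to 700 uM final; luciferase is read 20 hr later.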
DT40 TDP1 no CPT: qHTS for Inhibitors of human tyrosyl-DNA phosphodiesterase 1 (TDP1): qHTS in cells in absence of CPT; DT40 Tdp1-/- hTDP1 cells, no CPT, ATP luminescence, 48 h; Potency, µM (top dose mostly 46.2 µM), for inactives: top-dose activity change, negative = growth inhibition, most hits filed as inhibitors; 420,000 tested, 15% active; AID 686978, 2013; also: potency is read from the fitted curve at half-maximal effect; nearly all actives have a fitted effect of over 55% in size
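No-CPT arm: Tdp1-/-;hTDP1 DT40 cells (400/well) plus compounds, incubated ≥48 hr at 37 °C. Readout CellTiter-Glo luminescence.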
TDP1 cell CPT: qHTS for Inhibitors of human tyrosyl-DNA phosphodiesterase 1 (TDP1): qHTS in cells in presence of CPT | chicken DT40 Tdp1-/-;hTDP1 cells + 20 nM CPT, ATP luminescence, 48 h | Potency, µM (top dose mostly 46.2 µM), inactives show at the top dose activity change, negative = growth inhibition, usual class: inhibitors | 420,000 tested, 12% active | AID 686979, 2013; also: potency is read from the fitted curve at half-maximal effect; nearly all actives have a fitted effect of over 55% in size
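Cell growth measured by CellTiter-Glo luminescence after a minimum 48 h, 37 C compound exposure with 20 nM CPT in Tdp1-knockout DT40 cells stably expressing hTDP1, seeded 400/well; qHTS titration format.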
* = called active by the depositor. Unless noted, calls follow the shape of the dose curve; as a rule, active = well fitted curve in the direction sought with a large enough effect; inconclusive = small, poorly fitted or top-dose-only effect, or another doubt; inactive = no such curve, though single readings can be large; an effect the other way counts as inactive or inconclusive. Unless noted, % is scaled to controls: 0 for no effect and ±100 for the full control effect.

How did O=C(NC12CC3CC(CC(C3)C1)C2)N1CCC(O)(c2ccc3c(c2)OCO3)CC1 do in these assays?
Gal4-VP16 FLuc: -2.3%; IL-1B inflam inh: -11.5; LDHA block: -11.4; RORg inh: -7.6%; DT40 TDP1 no CPT: 14.6µM*; TDP1 cell CPT: 7.31µM*

Results for O=C(N/N=C/c1cn(-c2ccccc2)nc1-c1ccc(F)cc1)c1ccc2c(c1)OCO2 ?
Gal4-VP16 FLuc: inconclusive; IL-1B inflam inh: inconclusive; LDHA block: -3.5; RORg inh: 2.24µM*; DT40 TDP1 no CPT: 18.4µM*; TDP1 cell CPT: inconclusive

What do the screens show for `CC(=O)Nc1ccc(-c2ccnc3c2CC(C)(C(=O)Nc2cccc(Oc4ccccc4)c2)O3)cc1` (configuration not stated)?
IL-1B inflam inh: -21.7; LDHA block: -8.1; DT40 TDP1 no CPT: 16.4µM*; TDP1 cell CPT: 25.9µM*

How did CN(C)C(=O)C1CCC(C)(C(=O)O)C1(C)CI (configuration not stated) do in these assays?
LDHA block: -3.1

What do the screens show for `CCOc1cc(/C=N/O)cc(Cl)c1OCC(=O)NN`?
LDHA block: 4.6

How did COC(=O)CNCc1cccc(F)c1 do in these assays?
LDHA block: 4.5

What do the screens show for `CCOC(=O)N1CCN(C(=O)C[C@@H]2C[C@@]3(C(=O)OC)CCCCC=C3N(Cc3ccc(Cl)cc3Cl)C2=O)CC1`?
LDHA block: 2.7; DT40 TDP1 no CPT: 11.6µM*; TDP1 cell CPT: 20.6µM*

What do the screens show for `CC(C)COc1cccc(-c2cc(C(=O)N/N=C/c3ccncc3)c3ccccc3n2)c1`?
Gal4-VP16 FLuc: inconclusive; IL-1B inflam inh: inactive; LDHA block: 3.4; RORg inh: -35.8%; DT40 TDP1 no CPT: inconclusive; TDP1 cell CPT: 9.2µM*

Results for C/C(=N\NC(=O)c1c(C)nc2ccccn12)c1ccc(C(C)(C)C)cc1 ?
Gal4-VP16 FLuc: -13.6%; IL-1B inflam inh: -0.6; LDHA block: 4.9; RORg inh: inconclusive; DT40 TDP1 no CPT: 11.6µM*; TDP1 cell CPT: 18.4µM*

How did Cc1cc(NC(=O)CCn2nc(-c3cccs3)oc2=O)ccc1Br do in these assays?
LDHA block: -0.6

How did CCN(C(=O)c1cccs1)c1nc(-c2ccc(C)cc2)cs1 do in these assays?
LDHA block: -19.4

How did Cc1ccc(NC(=S)N(CCN2CCOCC2)Cc2ccccc2F)cc1 do in these assays?
Gal4-VP16 FLuc: -7.9%; IL-1B inflam inh: 1.8; LDHA block: -2.9; RORg inh: inconclusive; DT40 TDP1 no CPT: -0.4%; TDP1 cell CPT: 3.1%

How did COc1ccc(C(NC(=O)C2CCN(CCOc3ccc(Cl)cc3)CC2)c2cccs2)cc1 (configuration not stated) do in these assays?
IL-1B inflam inh: -71.2*; LDHA block: -12.9; DT40 TDP1 no CPT: inconclusive; TDP1 cell CPT: inconclusive

What do the screens show for `CCCCCCCCN1C(=O)[C@H](CC(=O)NCc2cccc(C(F)(F)F)c2)C[C@@]2(C(=O)OC)CC(C)(C)CC=C12`?
IL-1B inflam inh: -22.1; LDHA block: -0.6; DT40 TDP1 no CPT: 10.3µM*; TDP1 cell CPT: 11.6µM*

Results for Cc1ccc(-c2ccc(CN3C(C)C(=O)N(Cc4cn(CC5CCCCC5)nn4)CCS3(=O)=O)cc2)cc1 (configuration not stated) ?
IL-1B inflam inh: inconclusive; LDHA block: 2.5; DT40 TDP1 no CPT: 16.4µM*; TDP1 cell CPT: 16.4µM*

How did O=C(NCCNC(=O)c1cc(OCC(F)(F)F)ccc1OCC(F)(F)F)Nc1ccc(Cl)cc1 do in these assays?
Gal4-VP16 FLuc: 1.6%; IL-1B inflam inh: -5.7; LDHA block: -11.7; RORg inh: inconclusive; DT40 TDP1 no CPT: 7.4%; TDP1 cell CPT: -18.0%

What do the screens show for `COc1ccc(-c2nc(S(=O)(=O)c3ccc(C)cc3)c(N3CCCC3)o2)cc1`?
Gal4-VP16 FLuc: 6.5%; IL-1B inflam inh: 18.6; LDHA block: -3.1; RORg inh: -17.9%; DT40 TDP1 no CPT: -24.6%; TDP1 cell CPT: -19.1%

What do the screens show for `COc1ccc(/C=N/NC(=O)c2cc(-c3ccccc3)nc3ccccc23)cc1O`?
Gal4-VP16 FLuc: 17.9%; IL-1B inflam inh: 39.9; LDHA block: -2.6; RORg inh: -5.4%; DT40 TDP1 no CPT: 1.3µM*; TDP1 cell CPT: 10.3µM*

Results for CCCSCCCNC(=O)C1CCN(c2nn3cc(-c4ccc(F)cc4)nc3s2)CC1 ?
LDHA block: -14.6; DT40 TDP1 no CPT: inconclusive; TDP1 cell CPT: 5.17µM*

What do the screens show for `CC(Sc1ccc2ccccc2n1)C(=O)NC(N)=O` (configuration not stated)?
LDHA block: 2.1

What do the screens show for `COc1cccc(CNC(=O)CN2CCC(c3nc4ccc(C)cc4[nH]3)CC2)c1`?
Gal4-VP16 FLuc: -2.3%; IL-1B inflam inh: -60.5*; LDHA block: -8.0; RORg inh: -0.7%; DT40 TDP1 no CPT: inconclusive; TDP1 cell CPT: inconclusive

What do the screens show for `CCn1c(C(=O)N2CCC(C(=O)NCCc3ccc(OC)cc3OC)CC2)cc2sccc21`?
LDHA block: -5.2; DT40 TDP1 no CPT: 14.6µM*; TDP1 cell CPT: 20.6µM*

Results for O=C(C[C@H]1CC[C@@H]2[C@H](COC[C@@H](O)CN2Cc2cccc(F)c2)O1)NCC1CCCCC1 ?
IL-1B inflam inh: 22.2; LDHA block: -4.4; DT40 TDP1 no CPT: 20.6µM*; TDP1 cell CPT: 20.6µM*

How did OCc1nc2ccccc2n1CCCCOc1ccccc1 do in these assays?
IL-1B inflam inh: -11.7; LDHA block: 2.8; DT40 TDP1 no CPT: inconclusive; TDP1 cell CPT: inconclusive

What do the screens show for `Cn1c(=O)ccn(CC(=O)Nc2nccs2)c1=O`?
LDHA block: 5.1

How did O=C(Cc1cccc2ccccc12)N/N=C/c1ccc(Sc2nc3ccccc3s2)o1 do in these assays?
Gal4-VP16 FLuc: -2.2%; IL-1B inflam inh: 55.3; LDHA block: -5.3; RORg inh: -18.0%; DT40 TDP1 no CPT: inconclusive; TDP1 cell CPT: 16.4µM*

Results for c1cc(CNc2ccc3c(c2)OCO3)ccn1 ?
Gal4-VP16 FLuc: -3.5%; IL-1B inflam inh: -3.5; LDHA block: 16.7; RORg inh: 2.1%; DT40 TDP1 no CPT: -15.3%; TDP1 cell CPT: -22.5%

Results for COc1ccc(C)cc1Nc1nc2ccccc2nc1NS(=O)(=O)c1ccc(Cl)cc1 ?
LDHA block: 8.7
